Laboratory results reported in PubChem BioAssay (Tox21).
Inconclusive results are not listed. Active and inactive are the calls of the source. Calls come from the whole dose curve; as a rule, active = well fitted cell-killing curve with a large enough effect in the repeat runs; inconclusive = weak or mixed curves, or effect the other way; inactive = flat fitted curve, though single readings scatter.

assay: qHTS assay to identify small molecule agonists of the TGF-beta/Smad signaling pathway - cell viability counter screen (AID 1346829); conditions: SBE-bla HEK293T viability, CellTiter-Glo luminescence, 5 h; series mostly up to 76.8 µM; activity change, negative = cytotoxicity: at the top concentration; note: top concentration of the series differs between compounds; nearly all actives have a fitted effect of over 45% in size
Outline: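 Here the cytotoxicity of library compounds is measured in SBE-bla HEK 293T cells treated for 5 hr, using CellTiter-Glo added to wells already read for the beta-lactamase reporter.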
% is set by controls: 0 for no effect and ±100 for the full control effect.

SMILES	activity change, negative = cytotoxicity
COc1ccnc(CS(=O)c2nc3ccc(OC(F)F)cc3[nH]2)c1OC (stereo not given)	9.03% [at 35.3 µM] (inactive)
O=C(O)c1ccc(S(=O)(=O)O)cc1C(=O)O	4% (inactive)
COS(=O)(=O)C(F)(F)F	8.63% (inactive)
OCCNCc1ccccc1	15.8% (inactive)
CCOCC(O)COc1ccc(NC(=O)CC[S+](C)C)cc1 (stereo not given)	0.262% [at 35.3 µM] (inactive)
CC(=O)c1cccc([N+](=O)[O-])c1	-9.56% (inactive)
CCCCC1=NC2(CCCC2)C(=O)N1Cc1ccc(-c2ccccc2-c2nn[nH]n2)cc1	5.99% [at 35.3 µM] (inactive)
CCCCCCCN	-13% (inactive)
CC(CC=O)c1ccccc1 (stereo not given)	-5.76% (inactive)
CCOC(=O)C(=O)CCc1ccccc1	13.2% [at 35.3 µM] (inactive)
C[N+](C)(C)CCOC(=O)CCC(=O)OCC[N+](C)(C)C	1.27% [at 35.3 µM] (inactive)
CCCCCCCCO[C@@H]1O[C@H](CO)[C@@H](O)[C@H](O)[C@H]1O	2.01% (inactive)
c1cc(CCCc2ccncc2)ccn1	0.0016% (inactive)
CCOC(=O)Cc1cccc2ccccc12	1.69% (inactive)
CCO[C@H](Cc1ccc(OCCc2ccc(OS(C)(=O)=O)cc2)cc1)C(=O)O	-1.51% [at 35.3 µM] (inactive)
Cc1cc(C(=O)O)ccc1[N+](=O)[O-]	25.7% (inactive)
CCN(CC)CCNC(=O)c1cc(Br)c(N)cc1OC	4.48% [at 35.3 µM] (inactive)
OC[C@H]1O[C@@H](OCCc2ccc(O)cc2)[C@H](O)[C@@H](O)[C@@H]1O	13.2% [at 35.3 µM] (inactive)

SMILES	activity change, negative = cytotoxicity
C=C1[C@H]2CC[C@@H]3[C@H]2C(C)(C)CCC[C@]13C	0.041% (inactive)
C=CCOc1ccccc1OCC(O)CNC(C)C (stereo not given)	1.56% [at 35.3 µM] (inactive)
CCOC(=O)c1cccnc1	-11.1% [at 35.3 µM] (inactive)
NCC(=O)O	0.104% [at 15.8 µM] (inactive)
CN1Cc2cc(C(=O)N3CCC(C4CCNCC4)CC3)ccc2NC(CC(=O)O)C1=O (stereo not given)	20% [at 35.3 µM] (inactive)
CCN(CC)CCOC(=O)C(c1ccccc1)C1CCCCC1 (stereo not given)	-14.3% [at 35.3 µM] (inactive)
O=C1C(O)=C(O)C(=O)C(O)=C1O	11.4% [at 35.3 µM] (inactive)
Cc1[nH]c(C)c(Cl)c(=O)c1Cl	5.04% [at 15.8 µM] (inactive)
O=C(O)CNCC(=O)O	-7.04% [at 6.97 µM] (inactive)
O=C(CS)Nc1ccccc1	0.319% [at 35.3 µM] (inactive)
NCC(=O)CCC(=O)O	7.27% [at 35.3 µM] (inactive)
Cc1ncc(CO)c(C=O)c1O	5.79% [at 35.3 µM] (inactive)
O=C1CCCCCCCCCCCC(=O)OCCO1	-8% (inactive)
CCOc1ccc(O)cc1	13.4% (inactive)
NCCCN1CCOCC1	-0.022% (inactive)
CCCCCCCCCCCCCCCCOS(=O)(=O)O	-0.0772% [at 35.3 µM] (inactive)
NCc1ccccc1Sc1ccccc1CO	1.49% [at 35.3 µM] (inactive)
